Source: the supplement of paper PMC4723716
“And” between values parts separate entries of the source, which are not always exact repeats. Identical values can stand only once. ± gives the uncertainty stated by the source. In all, about 9,900 compounds were measured (“viability index relative to DMSO control”: median about 1, lowest 2% from about 0.85 on). What follows is part of a selection rich in the lowest values, with near analogues and random picks from the rest.

Test system: Plasmodium falciparum NF54 stage V gametocytes
Assay: viability index relative to DMSO control (fraction); higher = less gametocyte killing
Conditions: 2.5 µM, incubation time: 72 h
How it was run: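 Gametocytes (P. falciparum NF54, stage V) were treated with compound at 2.5 µM for 72 hr at 37°C in low oxygen, in serum-free medium at 0.75% gametocytemia and 1.25% hematocrit. Counts of 20–70 µm2 red particles, taken from one field per well after MitoTracker Red CMXRos with saponin, were divided by the plate mean of solvent-only wells. This ratio is the viability index.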

[1] = library set: Broad Institute DOS
[2] = library set: Broad Institute Blood Stage

Structure (SMILES)	viability index [1]	viability index [2]
CN1CCN(C(=O)C[C@H]2CC[C@@H]3[C@H](COC[C@@H](O)CN3C(=O)Nc3ccc4c(c3)OCO4)O2)CC1	1.05 ± 0.017	
COCc1cn(CC[C@@H]2CC[C@H](NC(=O)Nc3c(C)noc3C)[C@H](CO)O2)nn1	0.951 ± 0.12	
COc1ccc2c3c([C@@H](CO)NC[C@]33CN(Cc4ccc(cc4)-c4ccccn4)C3)n(C)c2c1	0.997 ± 0.019	
COC(=O)C[C@H]1CC[C@@H]2[C@@H](COc3ccc(NC(=O)Nc4c(C)noc4C)cc3C(=O)N2C)O1	0.983 ± 0.14	
C[C@@H]1CN([C@@H](C)CO)C(=O)c2c(c3ccccc3n2C)-c2ccccc2CO[C@H]1CN(C)C(=O)[C@H]1CCCN1C	1.08 ± 0.011	
COc1ccc2c3c([nH]c2c1)[C@H](CO)N(C[C@]31CCN(CC1)C(=O)Nc1ccc(F)cc1F)C(C)=O	0.748 ± 0.035	
C[C@H](CO)N1C[C@H](C)[C@H](CN(C)C(=O)NC2CCCCC2)Oc2ccc(N(C)C)cc2CC1=O	1.13 ± 0.1	
CN(C)CC(=O)N1C[C@@H]2N[C@H](C1)[C@@H]2c1ccc(C2=CCCCC2)cc1	0.898 ± 0.013	
COc1cccc(-c2ccc3n(c2=O)C[C@@H]2[C@@H](CO)[C@H](C(=O)N(C)C)[C@H]3N2C(=O)c2ccccn2)c1	1.04 ± 0.017	
C[C@H](CO)N1C[C@H](C)[C@@H](CN(C)Cc2cccc(C(=O)Nc3ccccc3N)c2)OCc2ccccc2-c2c(n(C)c3ccccc23)C1=O	0.887 ± 0.053	
CC(C)CC#Cc1ccc([C@@H]2[C@H](CO)N3CCCCN(C(=O)Nc4ccccc4)C[C@@H]23)cc1	0.877 ± 0.053	
COc1ccc2c3c([nH]c2c1)[C@@H](CO)N(C[C@]31CCN(CC1)C(=O)Cc1cccnc1)S(=O)(=O)c1ccc(C)cc1	0.827 ± 0.019	
C[C@@H]1CN([C@H](C)CO)C(=O)Cc2cc(NC(=O)CCN3CCOCC3)ccc2O[C@@H]1CN(C)Cc1ccc(C(=O)O)cc1	1 ± 0.17	
O=C(c1ccccc1)N1CC(=O)N2[C@H](C1)[C@@H](c1ccc(-c3ccccc3)cc1)[C@@H]2CO	0.829 ± 0.051	
O=C(N[C@H]1C=C[C@@H](CC(=O)N2CCN(c3ccccc3)CC2)O[C@H]1CO)c1ccccc1	1.04 ± 0.087	
CN(C)C(=O)c1cccc(-c2cccc(-c3nc(C(=O)N4CCCCC4)cc4c3[C@H](CCO)N([S@@](=O)C(C)(C)C)C4)c2)c1	1.04 ± 0.0013	
C[C@@H]1CN([C@@H](C)CO)C(=O)c2cc(C#Cc3ccccc3)cnc2O[C@@H]1CN(C)C(=O)c1ccccc1	1.08 ± 0.028	
COC(=O)C[C@H]1CC[C@H]2[C@@H](COc3ccc(NS(=O)(=O)c4ccc(C)cc4)cc3C(=O)N2C)O1	1.114 ± 0.0014	
COc1ccc(C#Cc2cccc(-c3nc(C(=O)NCc4ccc5c(c4)OCO5)cc4c3[C@@H](CCO)N(S(=O)C(C)(C)C)C4)c2)cc1OC (stereo partly specified)	0.9061 ± 0.0023	
O=C(c1ccc2c(c1)OCO2)N1C[C@@H]2N[C@H](C1)[C@@H]2c1ccc(/C=C/c2ccccc2)cc1	0.731 ± 0.086	
CN1C[C@@H](O)COC[C@H]2O[C@H](CC(=O)NC3CCCC3)CC[C@@H]21	1.05 ± 0.064	
C[C@@H]1CN([C@@H](C)CO)C(=O)Cc2cc(NC(=O)CCC(F)(F)F)ccc2O[C@@H]1CN(C)CC1CC1	1.04 ± 0.075	
COc1ccc(S(=O)(=O)Nc2ccc3c(c2)CC(=O)N([C@H](C)CO)C[C@@H](C)[C@H](CN(C)Cc2ccc(C(=O)Nc4ccccc4N)cc2)O3)cc1	0.966 ± 0.1	
CNC(=O)C[C@@H]1CC[C@@H]2[C@@H](COc3ccc(NC(=O)c4ccccc4F)cc3C(=O)N2C)O1	1.13 ± 0.083	

Structure (SMILES)	viability index [1]	viability index [2]
C[C@H](CO)N1C[C@H](C)[C@@H](CN(C)Cc2ccccc2)Oc2c(NC(=O)Cc3cn(C)c4ccccc34)cccc2C1=O	0.744 ± 0.038	
COCC(=O)N1CC(=O)N2[C@H](CO)[C@@H](c3ccc(-c4ccccc4F)cc3)[C@@H]2C1	1.07 ± 0.083	
C/C=C/c1ccc([C@H]2[C@H](CO)N(S(C)(=O)=O)[C@H]2CNCC2CCC2)cc1	0.688 ± 0.08	
C[C@H](CO)N1C[C@H](C)[C@H](CN(C)CC2CC2)Oc2ccc(NC(=O)CCC(F)(F)F)cc2CC1=O	0.953 ± 0.022	
N#C[C@H]1[C@H](c2ccccc2C2=CCCCC2)[C@@H](CO)N1S(=O)(=O)c1ccccc1	0.757 ± 0.1	
C[C@H](CO)N1C[C@H](C)[C@H](CN(C)S(=O)(=O)c2cn(C)cn2)Oc2cc(C#Cc3cccc(F)c3)ccc2S1(=O)=O	0.9878 ± 0.0014	
COCC#Cc1ccc([C@@H]2[C@H](CO)N3C(=O)CN(C(=O)CN4CCOCC4)C[C@@H]23)cc1	1.02 ± 0.05	
COc1ccc2c3c([C@H](CO)N(C[C@]33CN(C3)S(=O)(=O)c3cn(C)cn3)C(=O)Nc3ccc(F)cc3)n(C)c2c1	1.114 ± 0.0043	
Cc1cccc(-c2ccc([C@H]3[C@H]4CN(S(=O)(=O)c5ccccc5F)CCCCN4[C@H]3CO)cc2)c1	0.973 ± 0.094	
O=C(Nc1cc(F)ccc1F)N1CCCCN2[C@H](CO)[C@H](c3ccc(C4=CCCCC4)cc3)[C@H]2C1	0.686 ± 0.018	
COc1ccc(NC(=O)Nc2cccc3c2O[C@@H](CN(C)Cc2ccc(C(=O)O)cc2)[C@@H](C)CN([C@@H](C)CO)C3=O)cc1	0.95 ± 0.17	
CC(C)C#Cc1ccc([C@H]2[C@@H](CO)N3C(=O)CN(C(=O)Cc4ccccc4)C[C@H]23)cc1	0.848 ± 0.025	
CCC(=O)N1C[C@]2(CCN(CC2)C(=O)Nc2ccccc2F)c2c([nH]c3cc(OC)ccc23)[C@@H]1CO	0.642 ± 0.081	
CO[C@@H]1CC[C@H]2CCN(C)C(=O)[C@H](C)CN(C)C(=O)c3cc(C#N)ccc3OC[C@@H]1O2	0.973 ± 0.056	
O=C(Nc1ccccc1)N1CC(=O)N2[C@H](CO)[C@H](c3ccc(C#CC4CCCCC4)cc3)[C@@H]2C1	0.96 ± 0.031	
N#Cc1ccc(-c2ccc([C@@H]3[C@@H]4CN(C(=O)Nc5ccc6c(c5)OCO6)C[C@H]3N4)cc2)cc1	0.56 ± 0.15	
C[C@H](CO)N1C[C@H](C)[C@H](CN(C)Cc2ccc3c(c2)OCO3)Oc2ncc(-c3cccc(C(F)(F)F)c3)cc2C1=O	0.976 ± 0.025	
NCC[C@@H]1CC[C@@H](NS(=O)(=O)c2ccc(Cl)cc2)[C@@H](CO)O1	1.02 and 1.13	
COCC(=O)N1CC[C@@]2(CC1)CN(Cc1ccccc1Cl)[C@H](CO)c1[nH]c3cc(OC)ccc3c21	1.023 ± 0.0089	
COc1cccc(C#Cc2ccc([C@H]3[C@@H](CO)N(C(=O)C4CCCC4)[C@H]3C#N)cc2)c1		0.882 ± 0.054
CC(=O)N1[C@H](CO)[C@@H](c2ccccc2)C12CN(S(=O)(=O)c1ccccc1)C2	1.11 ± 0.03	
COc1cccc(S(=O)(=O)N(C)C[C@@H]2OCc3ccccc3-c3c(n(C)c4ccccc34)C(=O)N([C@H](C)CO)C[C@@H]2C)c1	0.826 ± 0.058	
Cc1noc(C)c1S(=O)(=O)Nc1ccc2c(c1)C(=O)N([C@@H](C)CO)C[C@@H](C)[C@@H](CN(C)C(=O)Nc1cccc3ccccc13)OCCCC[C@@H](C)O2	0.893 ± 0.066	
O=S(=O)(c1ccccc1)N1CCCCN2[C@H](CO)[C@@H](c3ccc(C#CC4CCCC4)cc3)[C@@H]2C1	1.01 ± 0.026	

Structure (SMILES)	viability index [1]	viability index [2]
CN1C(=O)c2cc(NC(=O)C3CCOCC3)ccc2OC[C@@H]2O[C@H](CC(=O)NCc3ccccc3F)CC[C@H]21	1.04 ± 0.032	
NCC[C@H]1CC[C@H](NS(=O)(=O)c2ccc(Cl)cc2)[C@H](CO)O1	0.803 and 1.11	
C[C@@H]1CN([C@H](C)CO)C(=O)c2cccc(NC(=O)NC3CCCCC3)c2O[C@@H]1CN(C)Cc1ccc(C(F)(F)F)cc1	0.977 ± 0.071	
O=S(=O)(c1cccc(F)c1)N1CC[C@H]2[C@H](CO)Nc3ccc(C#Cc4ccccc4F)cc3[C@H]21	1.1 ± 0.012	
COc1ccc2c3c([nH]c2c1)[C@@H](CO)N(Cc1ccc(Cl)cc1)C[C@]31CCN(Cc2nccs2)CC1	0.814 ± 0.015	
C/C=C/c1ccc([C@H]2[C@@H]3CN(C(=O)Nc4ccccc4F)C[C@H]2N3)cc1	1.06 ± 0.034	
C[C@@H]1CN([C@@H](C)CO)C(=O)c2cc(NC(=O)CCC(F)(F)F)ccc2O[C@@H](C)CCCCO[C@@H]1CN(C)C(=O)Nc1cccc2ccccc12	0.734 ± 0.082	
COc1ccc(CNC(=O)C[C@H]2CC[C@H](NC(=O)CN(C)C)[C@@H](CO)O2)cc1	1.1 ± 0.008	
COc1ccc(S(=O)(=O)Nc2ccc3c(c2)CC(=O)N([C@H](C)CO)C[C@@H](C)[C@@H](CN(C)Cc2ccc(C(=O)Nc4ccccc4N)cc2)O3)cc1	0.956 ± 0.014	
CCCNC(=O)Nc1ccc2c(c1)OC[C@@H](C)N(C(=O)C1CCOCC1)C[C@H](C)[C@H](OC)CN(C)C2=O	0.996 ± 0.052	
O=C(Nc1ccc(C(F)(F)F)cc1)N[C@@H]1C=C[C@@H](CC(=O)N2CCCCC2)O[C@H]1CO	1.111 ± 0.008	
CO[C@H]1CN(C)C(=O)c2ccc(NS(C)(=O)=O)cc2OC[C@H](C)N(CC2CC2)C[C@@H]1C	1.03 ± 0.087	
COc1cccc(S(=O)(=O)N2CCCCN3[C@@H](CO)[C@@H](c4ccc(C#CCC(C)C)cc4)[C@@H]3C2)c1	0.393 ± 0.021	
COc1cccc(S(=O)(=O)N[C@H]2CC[C@@H](CC(=O)NC3Cc4ccccc4C3)O[C@@H]2CO)c1	0.999 ± 0.044	
CCc1csc(N2[C@H](CO)[C@H](c3ccccc3)[C@@H]2CN(C)C(=O)C2CCC2)n1	1.03 ± 0.059	
CCC(=O)N1CC(=O)N2[C@H](CO)[C@H](c3ccc(C#CCC(C)C)cc3)[C@H]2C1	0.956 ± 0.046	
NCC[C@H]1CC[C@@H](NC(=O)Cc2ccncc2)[C@H](CO)O1	1.091 ± 0.0072	
OC[C@H]1CC[C@@H]2O[C@H](CCc3ccc(C#CCc4ccccc4)cc3)[C@H](n3cc(-c4ccccc4)nn3)C[C@@H]2O1		0.781 ± 0.043
COc1ccc(NC(=O)N2CC[C@@]3(CC2)CN([C@@H](CO)c2c3c3ccc(OC)cc3n2C)C(=O)C2CCC2)cc1	0.897 ± 0.041	
COCC(=O)N1C[C@@]2(C1)CN([C@H](CO)c1[nH]c3cc(OC)ccc3c21)C(=O)Nc1ccccc1F	1.03 ± 0.071	
C[C@H]1CN([C@@H](C)CO)C(=O)c2ccccc2-c2ccccc2CO[C@@H]1CN(C)C(=O)[C@@H]1CCCN1C	0.946 ± 0.043	
N#C[C@H]1[C@H](c2ccc(C#Cc3ccccc3F)cc2)[C@@H](CO)N1C(=O)c1cccnc1	1.02 ± 0.033	
COc1ccc(S(=O)(=O)Nc2cccc3c2O[C@@H](CN(C)CC2CCCCC2)[C@H](C)CN([C@H](C)CO)C3=O)cc1	0.958 ± 0.094	
CCCN(C)C[C@@H]1OCCCC[C@H](C)Oc2ccc(NC(=O)CCCN(C)C)cc2C(=O)N([C@@H](C)CO)C[C@@H]1C	1.1 ± 0.14	
